Active and inactive are the calls of the source. How the source made its calls: active means hit-call score of the fitted dose curve at least 0.9, where 1 is the maximum; inactive means score below 0.9.
Tests used:
[1] = ATG_CRE_CIS: Attagene CIS-FACTORIAL HepG2 Assay for human cAMP Responsive Element (CRE) binding protein 3 (AID 2282926); settings: HepG2 CRE cis-reporter, Attagene multiplexed mRNA; actives raise or lower the signal
How it was run: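 We dosed HepG2 cells bearing multiple cis-promoter reporter units for 24 h and measured reporter mRNA by RT-PCR with capillary electrophoresis detection. Bidirectional concentration-response fitting used DMSO as negative control.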

[2] = biological target: CCAAT/enhancer-binding protein beta (Homo sapiens) (UniProt P17676); assay: ATG_C_EBP_CIS: Attagene CIS-FACTORIAL HepG2 Assay for human CCAAT/Enhancer Binding Protein (C/EBP) beta (AID 2282927); settings: HepG2 Attagene cis-factorial transcription factor reporter; actives raise or lower the signal
Sequence of CCAAT/enhancer-binding protein beta (Homo sapiens) (P17676 whole entry, looked up): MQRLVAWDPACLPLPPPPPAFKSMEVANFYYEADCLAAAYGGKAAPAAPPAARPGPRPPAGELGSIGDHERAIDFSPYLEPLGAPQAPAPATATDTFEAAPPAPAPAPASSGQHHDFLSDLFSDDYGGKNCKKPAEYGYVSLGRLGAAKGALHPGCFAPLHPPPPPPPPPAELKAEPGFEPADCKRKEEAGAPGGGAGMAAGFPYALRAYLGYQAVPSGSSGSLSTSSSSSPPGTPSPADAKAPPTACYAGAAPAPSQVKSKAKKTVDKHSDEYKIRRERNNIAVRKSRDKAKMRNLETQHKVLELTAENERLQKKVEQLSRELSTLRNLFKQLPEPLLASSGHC
How it was run: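 HepG2 transiently transfected with multiplexed reporter units under cis-regulatory promoters reporting endogenous C/EBPb activity. After 24 h exposure, reporter mRNA assayed by RT-PCR, fluorescent labelling, HpaI digestion and capillary electrophoresis; bidirectional fitting versus DMSO.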

[3] = ATG_CMV_CIS: Attagene CIS-FACTORIAL HepG2 Assay for human CMV (Internal Marker) (AID 2282928); settings: HepG2 CMV promoter reporter, transcription factor profiling; actives raise or lower the signal;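 further: endpoint acts as a background internal control marker rather than a target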
How it was run: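 Cell system: HepG2, transiently transfected multiple reporter units under cis promoters. Exposure: 24 h. Detection: RT-PCR, FAM labeling, HpaI digestion, capillary electrophoresis. Analysis: bidirectional, DMSO baseline.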

[4] = ATG_DR4_LXR_CIS: Attagene CIS-FACTORIAL HepG2 Assay for human Liver X Receptor (LXR), DR4 submotif (AID 2282929); settings: HepG2 Attagene DR4 cis-reporter, mRNA transcription; actives raise or lower the signal
How it was run: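 The endpoint is DR4-element-driven reporter transcripts after 24 h chemical exposure of transfected HepG2 cells. These were measured via RT-PCR and capillary electrophoresis, and gain or loss of signal was fitted relative to DMSO controls.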

[5] = biological target: Aryl hydrocarbon receptor (Homo sapiens) (UniProt P35869); assay: ATG_Ahr_CIS: Attagene CIS-FACTORIAL HepG2 Assay for human Aryl Hydrocarbon Receptor (Ahr) (AID 2282930); settings: HepG2 AhR cis-factorial reporter transcription; actives raise or lower the signal
Sequence of Aryl hydrocarbon receptor (Homo sapiens) (P35869 whole entry, looked up): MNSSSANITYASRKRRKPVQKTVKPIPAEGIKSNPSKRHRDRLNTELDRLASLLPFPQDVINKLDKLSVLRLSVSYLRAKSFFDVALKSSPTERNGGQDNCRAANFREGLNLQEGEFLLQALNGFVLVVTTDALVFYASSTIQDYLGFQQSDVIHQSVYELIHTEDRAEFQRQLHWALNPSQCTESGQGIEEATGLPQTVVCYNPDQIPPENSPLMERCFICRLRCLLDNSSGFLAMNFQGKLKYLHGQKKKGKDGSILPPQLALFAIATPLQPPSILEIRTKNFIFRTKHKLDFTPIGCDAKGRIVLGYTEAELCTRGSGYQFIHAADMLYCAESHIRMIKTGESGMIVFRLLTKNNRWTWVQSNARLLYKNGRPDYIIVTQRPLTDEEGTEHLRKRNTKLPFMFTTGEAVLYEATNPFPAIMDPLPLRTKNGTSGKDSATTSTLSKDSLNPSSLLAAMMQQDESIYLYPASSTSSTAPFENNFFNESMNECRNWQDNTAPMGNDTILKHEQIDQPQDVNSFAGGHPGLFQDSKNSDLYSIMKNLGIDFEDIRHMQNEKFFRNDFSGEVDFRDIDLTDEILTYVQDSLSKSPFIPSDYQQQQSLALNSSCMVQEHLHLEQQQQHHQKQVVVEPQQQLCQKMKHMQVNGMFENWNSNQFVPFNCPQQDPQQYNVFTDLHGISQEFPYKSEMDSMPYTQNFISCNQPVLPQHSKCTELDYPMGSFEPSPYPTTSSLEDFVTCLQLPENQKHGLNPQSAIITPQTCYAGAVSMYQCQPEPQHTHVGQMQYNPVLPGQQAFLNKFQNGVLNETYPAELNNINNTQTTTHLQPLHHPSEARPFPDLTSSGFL
How it was run: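 HepG2 cells transiently transfected with cis-element-driven multiplexed reporter units; endogenous AhR activity read as reporter mRNA 24 h after dosing, via RT-PCR, 6-FAM labelling, HpaI digestion and capillary electrophoresis. Bidirectional fit relative to DMSO.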

[6] = ATG_AP_1_CIS: Attagene CIS-FACTORIAL HepG2 Assay for human Activator Protein 1 (AP-1) (AID 2282931); settings: HepG2 Attagene cis-factorial AP-1 reporter mRNA; actives raise or lower the signal
How it was run: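 Readout is reporter transcript level from endogenous transcription factor activity, quantified by RT-PCR with fluorescent primer extension and capillary electrophoresis. Transiently transfected HepG2 cells, 24 h exposure. Curves fitted both directions versus DMSO.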

[7] = ATG_AP_2_CIS: Attagene CIS-FACTORIAL HepG2 Assay for human Activator Protein 2 (AP-2) (AID 2282932); settings: HepG2 AP-2 cis-reporter, Attagene transcription factor profiling; actives raise or lower the signal
How it was run: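 HepG2 cells transiently transfected with cis-element reporter units and exposed for 24 h. Reporter mRNA measured by RT-PCR, FAM labelling, HpaI digestion and capillary electrophoresis. Changes in either direction fitted relative to DMSO.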

[8] = ATG_BRE_CIS: Attagene CIS-FACTORIAL HepG2 Assay for human Bone Morphogenetic Protein (BMP) Response Element (BRE) (AID 2282933); settings: HepG2 BMP response element reporter, Attagene transcription factor profiling; actives raise or lower the signal
How it was run: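 Fluorescence-labelled reporter cDNA fragments, separated by capillary electrophoresis, gave the signal for this component of a 52-readout multiplex. HepG2 cells were transfected, exposed to chemicals for 24 h, and compared with DMSO using bidirectional fitting.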

[9] = biological target: Retinoic acid receptor alpha (Homo sapiens) (UniProt P10276); assay: ATG_DR5_RAR_CIS: Attagene CIS-FACTORIAL HepG2 Assay for human Retinoic Acid Receptor Alpha (RARE), DR5 submotif (AID 2282934); settings: HepG2 Attagene cis-factorial RARE DR5 reporter, mRNA; actives raise or lower the signal;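 on AC50: reporter responds to endogenous RAR alpha beta and gamma in HepG2 not RARA alone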
Sequence of Retinoic acid receptor alpha (Homo sapiens) (P10276 whole entry, looked up): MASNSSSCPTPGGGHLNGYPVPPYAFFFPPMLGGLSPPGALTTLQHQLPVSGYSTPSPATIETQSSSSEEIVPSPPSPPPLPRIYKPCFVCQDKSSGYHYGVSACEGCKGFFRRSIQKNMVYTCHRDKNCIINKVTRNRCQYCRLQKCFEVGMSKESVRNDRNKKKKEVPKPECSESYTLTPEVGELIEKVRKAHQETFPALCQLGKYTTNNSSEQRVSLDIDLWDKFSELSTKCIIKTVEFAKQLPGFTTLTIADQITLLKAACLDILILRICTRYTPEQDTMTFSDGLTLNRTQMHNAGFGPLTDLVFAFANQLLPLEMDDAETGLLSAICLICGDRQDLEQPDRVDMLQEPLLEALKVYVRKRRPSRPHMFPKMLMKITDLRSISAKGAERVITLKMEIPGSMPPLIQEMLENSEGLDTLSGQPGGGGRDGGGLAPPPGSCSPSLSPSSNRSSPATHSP
How it was run: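 HepG2 cells transiently transfected with multiplexed reporter units; DR5 cis-element drives reporter through endogenous transcription factors. After 24 h dosing, reporter mRNA quantified by RT-PCR, fluorescent labeling, HpaI digestion and capillary electrophoresis; bidirectional fitting versus DMSO.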

[10] = biological target: Transcription factor E2F1 (Homo sapiens) (UniProt Q01094); assay: ATG_E2F_CIS: Attagene CIS-FACTORIAL HepG2 Assay for human E2F Transcription Factor 1 (AID 2282935); settings: HepG2 Attagene cis-reporter, E2F reporter RNA transcripts; actives raise or lower the signal
Sequence of Transcription factor E2F1 (Homo sapiens) (Q01094 whole entry, looked up): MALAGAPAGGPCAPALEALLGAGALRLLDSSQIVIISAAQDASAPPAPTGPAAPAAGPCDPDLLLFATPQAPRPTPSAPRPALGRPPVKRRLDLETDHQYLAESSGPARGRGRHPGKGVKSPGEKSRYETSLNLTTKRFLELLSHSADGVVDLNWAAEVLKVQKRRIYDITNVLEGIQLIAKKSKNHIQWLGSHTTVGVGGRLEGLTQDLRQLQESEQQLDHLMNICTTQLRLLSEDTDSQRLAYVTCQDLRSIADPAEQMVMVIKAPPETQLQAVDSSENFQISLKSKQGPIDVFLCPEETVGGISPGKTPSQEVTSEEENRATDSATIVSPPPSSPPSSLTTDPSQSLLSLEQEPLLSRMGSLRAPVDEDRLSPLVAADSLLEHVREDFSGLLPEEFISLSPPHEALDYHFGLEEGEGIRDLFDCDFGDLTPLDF
How it was run: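 Endogenous E2F1 activity read through cis-promoter reporter units transfected into HepG2. After 24 h compound treatment, reporter mRNA measured by RT-PCR, HpaI digestion and capillary electrophoresis. Bidirectional fit versus DMSO.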

[11] = ATG_E_Box_CIS: Attagene CIS-FACTORIAL HepG2 Assay for human Enhancer Box (E-box) (AID 2282936); settings: HepG2 E-box cis-reporter transcription, actives raise or lower the signal
How it was run: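 HepG2 cells transiently transfected with multiplexed cis-element reporter units, dosed 24 h; reporter mRNA quantified by RT-PCR, 6-FAM labelling, HpaI digestion and capillary electrophoresis. E-box (USF1) signal fitted bidirectionally vs DMSO.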

[12] = ATG_M_61_CIS: Attagene CIS-FACTORIAL HepG2 Assay for M61 Transcription Factor (Internal Marker) (AID 2282937); settings: HepG2 Attagene CIS-FACTORIAL M61 internal marker reporter; actives raise or lower the signal
How it was run: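 Readout is reporter mRNA by RT-PCR, fluorescent primer extension and capillary electrophoresis, with gain or loss fitted relative to DMSO. Transfected HepG2 cells carrying endogenous-TF-driven cis reporters were exposed to chemicals for 24 hours.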

[13] = ATG_EGR_CIS: Attagene CIS-FACTORIAL HepG2 Assay for human Early Growth Response 1 (EGR1) (AID 2282938); settings: HepG2 Attagene CIS-FACTORIAL EGR reporter mRNA; actives raise or lower the signal
How it was run: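 After 24 h compound exposure, RNA from reporter-transfected HepG2 cells was reverse-transcribed, PCR-amplified, fluorescently labelled and resolved by capillary electrophoresis. EGR1 reporter transcript changes, up or down, were fitted against DMSO, reflecting endogenous transcription-factor activity.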

[14] = ATG_M_19_CIS: Attagene CIS-FACTORIAL HepG2 Assay for M19 Transcription Factor (Internal Marker) (AID 2282939); settings: HepG2 Attagene CIS-FACTORIAL M19 internal marker reporter; actives raise or lower the signal
How it was run: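 HepG2, MRTU transient transfection, 24 h dosing. Total RNA → RT-PCR → 6-FAM primer extension → HpaI digest → CE fluorescence. Bidirectional curve fit, DMSO negative control.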

[15] = biological target: Hepatocyte nuclear factor 3-beta (Homo sapiens) (UniProt Q9Y261); assay: ATG_FoxA2_CIS: Attagene CIS-FACTORIAL HepG2 Assay for human Forkhead box A2 (FOXA2) (AID 2282942); settings: HepG2 cis-reporter transcription factor activity, 24 h; actives raise or lower the signal
Sequence of Hepatocyte nuclear factor 3-beta (Homo sapiens) (Q9Y261 whole entry, looked up): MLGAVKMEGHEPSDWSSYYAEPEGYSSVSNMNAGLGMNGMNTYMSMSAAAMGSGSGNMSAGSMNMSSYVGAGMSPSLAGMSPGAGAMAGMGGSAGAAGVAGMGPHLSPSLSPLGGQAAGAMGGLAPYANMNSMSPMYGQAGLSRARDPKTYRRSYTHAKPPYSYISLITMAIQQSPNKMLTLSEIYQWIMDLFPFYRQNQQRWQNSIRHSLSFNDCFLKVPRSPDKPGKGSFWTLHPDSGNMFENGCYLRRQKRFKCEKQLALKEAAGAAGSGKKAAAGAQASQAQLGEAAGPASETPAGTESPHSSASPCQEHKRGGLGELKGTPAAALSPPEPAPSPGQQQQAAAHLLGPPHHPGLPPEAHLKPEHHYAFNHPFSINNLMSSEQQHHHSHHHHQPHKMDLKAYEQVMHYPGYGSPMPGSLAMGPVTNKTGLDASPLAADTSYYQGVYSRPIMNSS
How it was run: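 Endogenous transcription factor activity is captured via cis-element-driven reporter transcripts in transfected HepG2. Total RNA taken at 24 h post-dosing; labelled RT-PCR products resolved by capillary electrophoresis. Gain or loss fitted versus DMSO.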

[16] = ATG_FoxO_CIS: Attagene CIS-FACTORIAL HepG2 Assay for human Forkhead box O (FoxO) (AID 2282943); settings: HepG2 Attagene cis-reporter, FoxO element, mRNA; actives raise or lower the signal
How it was run: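 HepG2 cells transiently transfected with cis-element-driven reporter units report endogenous FoxO activity. After 24 h chemical exposure, reporter mRNA quantified by RT-PCR, fluorescent labeling, HpaI digestion and capillary electrophoresis; bidirectional fit versus DMSO.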

[17] = ATG_GATA_CIS: Attagene CIS-FACTORIAL HepG2 Assay for human GATA Binding Protein (AID 2282944); settings: HepG2 GATA cis-element reporter, Attagene multiplex mRNA; actives raise or lower the signal
How it was run: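 Cells: HepG2, transiently transfected with cis-regulated reporter transcription units. Exposure: 24 h. Detection: RT-PCR plus capillary electrophoresis of FAM-labeled fragments. Analysis: bidirectional, DMSO as baseline.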

[18] = ATG_GLI_CIS: Attagene CIS-FACTORIAL HepG2 Assay for human Zinc Finger Protein GLI1 (AID 2282945); settings: HepG2, Attagene cis-factorial reporter mRNA, GLI element; actives raise or lower the signal
How it was run: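 Transiently transfected HepG2 cells report endogenous transcription factor activity via cis-element-driven reporter units. After 24 h compound exposure, reporter mRNA was measured by RT-PCR with capillary electrophoresis; bidirectional fitting against DMSO baseline.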

[19] = ATG_Ets_CIS: Attagene CIS-FACTORIAL HepG2 Assay for human Erythroblast Transformation Specific (ETS) (AID 2282941); settings: HepG2 ETS cis-reporter transcription, actives raise or lower the signal
How it was run: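 After transient cis-reporter transfection, HepG2 cells receive test chemical for 24 h. Reporter mRNA levels, measured by RT-PCR and capillary electrophoresis fluorescence, are analysed bidirectionally relative to the DMSO baseline.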

Measured: AC50

CCCCCCCCc1ccc(S(=O)(=O)O)cc1
active: [1] 19.7 µM | [4] 42.1 µM | [10] 155 µM | [11] 159 µM | [12] 155 µM | [14] 157 µM | [16] 159 µM | [17] 99.5 µM | [18] 168 µM
inactive: [2] | [3] | [5] | [6] | [7] | [8] | [9] | [13] | [15]

C=COCCOCCOC=C
inactive: all assays above

c1ccc(Oc2ccccc2)cc1
inactive: all assays above

CC(C)(N=C=O)c1cccc(C(C)(C)N=C=O)c1
not listed: [12]
inactive: all other assays above

CCOC(=O)C1OC1c1ccccc1 (stereo not given)
active: [3] 38.6 µM | [4] 37.6 µM | [5] 11.5 µM | [6] 43.6 µM | [9] 49.9 µM | [11] 57 µM
inactive: all other assays above

CC1=C(Br)C(=O)C(Br)=C/C1=C(/c1ccccc1S(=O)(=O)O)c1cc(Br)c(O)c(Br)c1C
active: [5] 51.1 µM
not listed: [17]
inactive: all other assays above

CCCCCCCCSCCO
active: [1] 100 µM | [2] 100 µM | [3] 100 µM | [4] 148 µM
not listed: [17]
inactive: all other assays above

CCCCCCC(=O)c1ccccc1
active: [6] 154 µM | [9] 101 µM
not listed: [19]
inactive: all other assays above

Nc1ccc2c(O)cc(S(=O)(=O)O)cc2c1
active: [5] 25.9 µM
not listed: [17]
inactive: all other assays above

C1=CC2C3C=CC(C3)C2C1 (stereo not given)
active: [5] 98.5 µM
inactive: all other assays above

Nc1ccccc1[N+](=O)[O-]
inactive: all assays above

CCCCCCCCCCCCS(=O)(=O)Cl
not listed: [19]
inactive: all other assays above

CCCCCCCCCC(C)C=O (stereo not given)
inactive: all assays above

— PubChem BioAssay (EPA / NIEHS)
